The supplement of paper PMC10515830
Structures can show the parent of a compound that is named as a salt.

Legend:
Details in all cases: 10 µM; exposure time 6 h
[1] = test system: Danio rerio larvae (5 dpf); assay: difference in excitability vs DMSO (percentage points); higher = more excitable than DMSO
Method in brief: (§1)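 In 96-well plates, 48 wild-type zebrafish larvae aged 5 dpf per compound received 100 µL egg water with library compound at 10 µM final for 6 h. Three hours into this, a 3-h programme of moving lines and 100 ms, 400Hz tones ran at 28.5 ℃ while plates were photographed every 6 s. Z-LaP Tracker scored the behaviours, and each is given as the compound mean minus the vehicle control mean in percentage points.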

[2] = test system: Danio rerio larvae (5 dpf); assay: difference in startle response vs DMSO (percentage points); higher = stronger startle than DMSO
Method in brief: as §1

[3] = test system: Danio rerio larvae (5 dpf); assay: difference in activity during first hour vs DMSO (percentage points); higher = more activity than DMSO
Method in brief: as §1

[4] = test system: Danio rerio larvae (5 dpf); assay: difference in habituation to acoustic stimuli vs DMSO (percentage points); higher = more habituation than DMSO
Method in brief: as §1

[5] = test system: Danio rerio larvae (5 dpf); assay: difference in combined optomotor response to red, green and blue moving lines vs DMSO (percentage points); higher = stronger optomotor response than DMSO
Method in brief: as §1

| SMILES | difference in excitability [1] | difference in startle response [2] | difference in activity during first hour [3] | difference in habituation to acoustic stimuli [4] | difference [5] |
| --- | --- | --- | --- | --- | --- |
| Cn1c(=O)cc(N2CCC[C@@H](N)C2)n(Cc2ccccc2C#N)c1=O [Alogliptin (benzoate salt)] | 9.09 | 5.66 | 10.7 | -0.862 | 0.5 |
| Cc1oncc1C(=O)Nc1ccc(C(F)(F)F)cc1 [Leflunomide] | 20.4 | -4.19 | 4.33 | -10.8 | 2.2 |
| Cc1[nH]c(=O)c(C#N)cc1-c1ccncc1 [Milrinone] | -4.22 | -1.03 | 2.14 | 0.444 | 8.34 |
| COC(=O)N(C)c1c(N)nc(-c2nn(Cc3ccccc3F)c3ncccc23)nc1N [Riociguat] | 1.63 | 0.148 | 7.75 | 4.38 | -2.92 |
| COc1ccnc(C[S+]([O-])c2nc3cc(OC(F)F)ccc3[nH]2)c1OC (stereo not given) [Pantoprazole] | 1.4 | 2.07 | 3.07 | -4.45 | 5.14 |
| CCCN(CCC)CCc1cccc2c1CC(=O)N2 [Ropinirole (hydrochloride)] | 31.3 | -0.638 | -13.7 | -1.82 | -4.31 |
| CC[C@H](C)[C@@H]1NC(=O)[C@H](Cc2ccc(O)cc2)NC(=O)[C@@H](N)CSSC[C@@H](C(=O)N2CCC[C@H]2C(=O)N[C@@H](CC(C)C)C(=O)NCC(N)=O)NC(=O)[C@H](CC(N)=O)NC(=O)[C@H](CCC(N)=O)NC1=O [Oxytocin (acetate)] | -2.14 | 1 | -5.61 | 2.03 | 4.29 |
| CC[C@H](C)C[C@H](C)CCCCCCCCC(=O)N[C@H]1C[C@@H](O)[C@@H](NCCN)NC(=O)[C@@H]2[C@@H](O)CCN2C(=O)[C@H]([C@H](O)CCN)NC(=O)[C@H]([C@H](O)[C@@H](O)c2ccc(O)cc2)NC(=O)[C@@H]2C[C@@H](O)CN2C(=O)[C@H]([C@@H](C)O)NC1=O [Caspofungin (acetate)] | 12.4 | -1.41 | -14 | -0.0911 | -8.06 |
| NS(=O)(=O)c1cc2c(cc1Cl)NCNS2(=O)=O [Hydrochlorothiazide] | -7.7 | 3.06 | 2.42 | 1.66 | 2 |
| CC(C)NCC(O)COc1ccc(COCCOC(C)C)cc1 (stereo not given) [Bisoprolol (hemifumarate)] | 2.44 | 8.3 | 0.00157 | 3.42 | -3.86 |
| C#C[C@]1(O)CC[C@H]2[C@@H]3CCC4=CC(=O)CC[C@@H]4[C@H]3CC[C@@]21C [Norethindrone] | 4.84 | -3.95 | -0.842 | 2.6 | 11.2 |
| S=c1nc[nH]c2nc[nH]c12 [6-Mercaptopurine (hydrate)] | 6.66 | 2.46 | -5.06 | -0.245 | 1.98 |
| OC[C@H]1O[C@@H](c2ccc(Cl)c(Cc3ccc(O[C@H]4CCOC4)cc3)c2)[C@H](O)[C@@H](O)[C@@H]1O [Empagliflozin] | 2.31 | -2.32 | 18.8 | -5.57 | 4.06 |
| CC(=O)Nc1ccc(O)cc1 [Acetaminophen] | -1.23 | -0.558 | -0.87 | -5.65 | -2.34 |
| Nc1ncn([C@H]2C[C@H](O)[C@@H](CO)O2)c(=O)n1 [Decitabine] | -2.79 | -4.56 | -0.853 | 0.137 | 4.38 |
| Cc1cccc(Nc2ccncc2S(=O)(=O)NC(=O)NC(C)C)c1 [Torasemide] | 6.87 | -10.7 | 6.15 | -5.49 | -5.29 |
| CC(=O)Nc1nnc(S(N)(=O)=O)s1 [Acetazolamide] | -5.01 | 8.72 | 14.2 | 6.2 | 3.65 |
| c1ccc2c(CC3=NCCN3)cccc2c1 [Naphazoline (hydrochloride)] | 10.4 | -5.95 | 0.867 | -2.18 | -3.73 |
| CCCC(=O)O[C@]1(C(=O)COC(C)=O)CC[C@H]2[C@@H]3C[C@H](F)C4=CC(=O)C=C[C@]4(C)[C@@]3(F)[C@@H](O)C[C@@]21C [Difluprednate] | 3.2 | 2.35 | 6.57 | 4.62 | -1.11 |

| SMILES | difference in excitability [1] | difference in startle response [2] | difference in activity during first hour [3] | difference in habituation to acoustic stimuli [4] | difference [5] |
| --- | --- | --- | --- | --- | --- |
| Nc1cccc2c1CN(C1CCC(=O)NC1=O)C2=O (stereo not given) [Lenalidomide] | -0.5 | 7.32 | 0.485 | -0.169 | 5.58 |
| CC1=NN(c2ccccc2)C(=O)C1 | 2.26 | -0.112 | -1.37 | -1.34 | 4.56 |
| O=P(O)(O)C(O)(Cc1cccnc1)P(=O)(O)O [Risedronate (sodium salt)] | 3.7 | 4.04 | 24.7 | -2.36 | 9.6 |
| C=CC(N)CCC(=O)O (stereo not given) [Vigabatrin] | -1.24 | 5.92 | 1.31 | 1.13 | -0.249 |
| NC[C@@H](O)c1ccc(O)c(O)c1 [L-(-)-Norepinephrine (bitartrate hydrate)] | 5.69 | -4.59 | 23 | -6.22 | 6.76 |
| O=C(Nc1c(Cl)cncc1Cl)c1ccc(OC(F)F)c(OCC2CC2)c1 [Roflumilast] | 18.7 | -2.74 | -14.9 | -8.84 | -5.57 |
| CC[C@H](C)[C@H](N)C1=N[C@H](C(=O)N[C@@H](CC(C)C)C(=O)N[C@H](CCC(=O)[O-])C(=O)N[C@H](C(=O)N[C@H]2CCCCNC(=O)[C@H](CC(N)=O)NC(=O)[C@@H](CC(=O)[O-])NC(=O)[C@H](Cc3cnc[nH]3)NC(=O)[C@@H](Cc3ccccc3)NC(=O)[C@H]([C@@H](C)CC)NC(=O)[C@@H](CCCN)NC2=O)[C@@H](C)CC)CS1.[Zn+2] [Bacitracin (zinc)] | 20.6 | -4.52 | 30.1 | -11 | -7.98 |
| CCCc1nn(C)c2c(=O)[nH]c(-c3cc(S(=O)(=O)N4CCN(C)CC4)ccc3OCC)nc12 [Sildenafil Citrate] | 4.08 | -0.935 | -7.02 | -0.835 | 5.26 |
| Cc1c(-c2ccccc2)oc2c(C(=O)OCCN3CCCCC3)cccc2c1=O [Flavoxate (hydrochloride)] | 8.74 | 1.49 | 13.3 | -3.99 | 8.27 |
| NC(=O)[C@@H]1CC[C@@H]2CN1C(=O)N2OS(=O)(=O)O [Avibactam (sodium salt)] | 1.97 | 0.773 | 5.58 | 4.75 | 6.37 |
| CC(C)NCC(O)COc1ccc(CC(N)=O)cc1 (racemic) [(±)-Atenolol] | 3.98 | -0.206 | 8.47 | 1.78 | 1.82 |
| OC[C@H]1NC[C@H](O)[C@@H](O)[C@H]1O [1-Deoxygalactonojirimycin (hydrochloride)] | 1.33 | 1.49 | 16.8 | 3.98 | 3.06 |
| Cc1nc2c([nH]1)-c1ccccc1N(C(=O)c1ccc(NC(=O)c3ccccc3-c3ccccc3)cc1)CC2 [Conivaptan (hydrochloride)] | 12.9 | 4.28 | -10.7 | 3.17 | -0.877 |
| COCCCOc1cc(C[C@@H](C[C@H](N)[C@@H](O)C[C@H](C(=O)NCC(C)(C)C(N)=O)C(C)C)C(C)C)ccc1OC [Aliskiren (hemifumarate)] | 16.6 | -3.2 | 10.2 | 0.61 | 3.27 |
| c1cnc2cc3c(cc2n1)[C@@H]1CNC[C@H]3C1 [Varenicline (tartrate)] | 0.228 | 1.55 | 3.08 | 5.66 | -2.67 |
| Cn1c(=O)c2[nH]cnc2n(C)c1=O [Aminophylline] | 4.39 | 0.67 | 2.88 | -3.14 | 8.05 |
| C/C(O)=C(\C#N)C(=O)Nc1ccc(C(F)(F)F)cc1 | 5.48 | 1.5 | -4.86 | 6.45 | 3.09 |
| CCCCCC(=O)O[C@]1(C(C)=O)CC[C@H]2[C@@H]3CCC4=CC(=O)CC[C@]4(C)[C@H]3CC[C@@]21C [Hydroxyprogesterone Caproate] | 5.64 | -9.54 | -13.7 | -9.28 | -15.8 |
